# Results: the supplement of paper PMC11417369
# In all, about 25,000 sequences were measured (“ln(normalized median fluorescence intensity)”: median about 9.7, highest 2% from about 11 on). What follows is part of a selection rich in the highest values, with near analogues and random picks from the rest.
# System: PfAP2-HC AP2 domain (GST-tagged)
# Experiment: gcPBM binding intensity (ln(normalized median fluorescence intensity)); higher = stronger DNA binding
# Summary of the method: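 GST-tagged P. falciparum DNA-binding domains, expressed in E. coli (about 25 μg on average), were applied for 1 h to an Agilent 4 × 180k array of primer-extended double-stranded 36-bp intergenic genomic probes plus negative controls. The binding buffer was 1× PBS with 1% milk, 0.2 mg/ml BSA, 0.5% salmon testes DNA and 0.03% Triton X-100. Bound protein was detected with Alexa488 anti-GST antibody and scanned at 488 nm. Binding intensity is the highest Masliner-normalised natural-log median intensity across replicate spots of either probe orientation.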
row,Sequence,gcPBM binding intensity (ln)
1,AATATATATATAAATAATATACCTATATATTTTTTG [XGTACX_negctrl_site407],9.61
2,TTTTCTAAATATTATAGTACTCTTAATAATATTAAC [XGTACX_site4222],9.34
3,TATATAAATAGACACACACACACATATAAATAAATA [CACACA_site7855],10.7
4,TTTATAAAATTATTTGCATGTAACAATTATAAATTG [TGCATGCA_site1026],9.42
5,AAGGTAAACGGACACACACACATACAAAAAAAAAAA [CACACA_site5961],11.3
6,AAGGAAATATAATATACACACATAAGTGTACTTCTA [CACACA_site6079],9.81
7,ATAATTAACAAATACACACACACACCCAGACAAAAA [CACACA_site4445],10.8
8,GACACAAAAAAATAATAATAATAATAATAATAAATA [XGTACX_negctrl_site145],9.75
9,TGCATATACTCAAGCACACATATATATATATATATA [CACACA_site4733],9.71
10,AAAGAACAAATAAAACATAAAATAATATATATAGAT [CACACA_negctrl_site1764],10.1
11,ATTCTCCATGTTTGATGTACTCATATGACGACGGAG [XGTACX_site4923],9.52
12,ATTTGGCATAAACACACACACACACCCACCCACATA [CACACA_site8096],10.9
13,AAAAAAAAAAAAAAAACACACATATAGATTTATATA [CACACA_site7196],9.88
14,GTAAAATTAAAAATAACACACAAAAAAAAAAAAAAA [CACACA_site800],9.85
15,CAACATTCGTATATCACACATTTGCATGTTGTCAAT [CACACA_site4470],9.78
16,GTTTGATTAAACTTGACACACATATATATAAATATA [CACACA_site1784],9.65
17,AATAAATTTAGACACACACACACATATAAATAAATA [CACACA_site6531],11.1
18,TATTAATTATTATGACATACATATCAGTTATTAAAA [CACACA_negctrl_site600],9.35
19,AAAAAAACAGAAAACACACAAATTATCTTATAATTA [CACACA_site6282],9.8
20,AAAAAAAAAAGACACACACACACAAATACATACACA [CACACA_site6472],10.8
21,TGCAACAAAATAAACACACACACACCCCCACAAAAA [CACACA_site3388],10.6
22,CCCCCCCACGAACACACACACATACATACCACATAT [CACACA_site7149],11
23,ATAAATAAAGGACACACACACACACTAGAAAAAAAA [CACACA_site5450],11.1

row,Sequence,gcPBM binding intensity (ln)
1,CTTATATAATTCGATAGTACATATTTTTATATATAT [XGTACX_site4045],9.68
2,GCACTAAAAAAATAAACACACAGATTTATATAATAT [CACACA_site1381],9.79
3,TATATATTAAAACACACACACATATATATATATATA [CACACA_site3787],10.1
4,TGATTATACGCACGCGCACACACAACCAAAAAAAAA [CACACA_site3537],10.2
5,TAGACTCCCAGACACACACACACACCCATATAATAT [CACACA_site593],10.5
6,GCCGCACCCAGATACGCACACAAGAAAAAAATATTC [CACACA_site3456],9.8
7,GTTTACATTTTAAGAAGTACAAAATTTATGGTTAAA [XGTACX_site450],9.42
8,TACACGCTAAAATACACACACACACCCACATATATA [CACACA_site4153],10.6
9,GAGAACATTGATACACGTACATAAGTTATAAGTATT [XGTACX_site7665],9.71
10,AGCACATTATTCAAAAGTACAAATAGGTATTGTATA [XGTACX_site6107],9.59
11,AGGATATATAAGTATACACACATATTTATATTTATA [CACACA_site6239],9.75
12,AGGAAAAAAGAAAAAACACACATAAATATATATATA [CACACA_site3085],9.74
13,TTTTTTTTTATAGCTAAACACACATAAGAATATATG [CACACA_site8282],9.61
14,ATCAAAAGAAAACACACACACATACAGATATATATA [CACACA_site5974],11.2
15,TATATATATATATAAACACACATAAATATAAATATA [CACACA_site1121],9.88
16,TATTAGATATAATATATACACACCAACGAACGAAGA [CACACA_site1134],10.1
17,CACAAGAAAGTTCACACACACACATATATATATATA [CACACA_site6009],10.1
18,AAAAAAAAGAAAAACACACACATATTTATTTATAAC [CACACA_site6600],10.2
19,ATATAACAGAAACACACACACATATATATATATTAT [CACACA_site4140],11.3
20,ATAATGTAAAATAAATGTACGCAATATATAAAAAAT [XGTACX_site5747],10.1
21,AAAGAAAAAAAAAACACACACACACCCATTCAATAT [CACACA_site38],11.4
22,TAATAATAAAAATAAACACACATATATCTGTATTTA [CACACA_site5572],9.74
23,AAAACAAATATATTAACACACAAACATATAAACAAA [CACACA_site6052],10.4

row,Sequence,gcPBM binding intensity (ln)
1,TTTTAAATTTAATTTACACACTTTTCATAGCATTGA [CACACA_site3794],9.61
2,TTATTTATTCTATGTGCATGTTATTTTTTTTTTTCG [TGCATGCA_site262],9.73
3,TGTACAAATATGTACACACACACATATATATATATA [CACACA_site584],10.3
4,CGCGCACCCAGACACACACACACACCCATATATATA [CACACA_site2203],10.6
5,ATATATATATTCCACACACACACAAAAAAAAAAAAA [CACACA_site3648],10.6
6,AAAGGATACAGACACACACACACATATATATATATA [CACACA_site906],10.8
7,ATGTATGGAAATTTTACACACAAGAGTAGTTTAAAA [CACACA_site1710],9.9
8,AAAAAAAGAAAAAAAACACACACAAATATAAATAAA [CACACA_site8309],10.9
9,ACAATATGTATATATATATATATGCAAATGTATAAA [CACACA_negctrl_site53],9.78
10,AAAAATAAAATATATACATGCATATACATATTATAT [TGCATGCA_site668],9.65
11,AACAAATACAGACACACACACACACCCAAAAAAAAA [CACACA_site515],10.9
12,AATAGTCGGGTGCATACACACCTTAAATATAATATA [CACACA_site8271],9.57
13,CTATATGTTAAATTCTCACACATTATTACAATTTAA [CACACA_site5979],9.67
14,CGCACTAAAAAACACACACACACACCCATATATATA [CACACA_site4152],11
15,AAATATAAAAATAGCACACATATATACATATATATA [CACACA_site56],9.88
16,TAATAAATAAGACACACACACATATATATATATTAT [CACACA_site1389],10.3
17,GGATATTCATTAACCACACACACAAAAAAAATAAAA [CACACA_site3800],11.2
18,TAAACATTTTTGCACGCACACAAAAAAAAAATAAAA [CACACA_site167],10.3
19,ATATAATGACAAGTATAAGTATCACAAAGAAATAAA [CACACA_negctrl_site1403],9.79
20,AACGCACGAGGACACACACACATATTTATATTTATA [CACACA_site6608],11.4
21,TATATTATATTATACATACACACCCATATAATATGT [CACACA_site869],10.1
22,CATATATTTTGAAACACACACATATATAATATACAT [CACACA_site1158],10.4
23,AAAAAAAAAAAACACACACACAAAAAAAAATATATA [CACACA_site1105],11.3

row,Sequence,gcPBM binding intensity (ln)
1,TGGAAAATTATAAGGTGTACATATAAGCTATTATAT [XGTACX_site118],9.63
2,TATATAAATAGACACACACACATATAAATATAAATA [CACACA_site6503],10.4
3,TTCTAATATATGCATACACACAAATGTGAATATACA [CACACA_site2142],9.83
4,AAAAAATACAAACACACACACACACCCATATATATA [CACACA_site3560],11
5,ATGCATAAAAGAAATACACACATAAATATATAAATA [CACACA_site2163],9.99
6,TAGAAGCATTGACACACACACATACATACACATACA [CACACA_site6802],11.2
7,TATAAATATAAATACACACACACACGCCAAAGCGTA [CACACA_site6181],11
8,TATATAAATAAACACACACACACCTTATAATTATTA [CACACA_site9345],10.5
9,ACATAGATCATAGGTTGTACGAAGGTATCCTTTATT [XGTACX_site694],9.65
10,AAAATACACGCATACACACACACACCGACACATATA [CACACA_site4523],10.7
11,ATAAATAAAAACACAAAACAAAACAAAACAAAACAA [CACACA_negctrl_site1257],9.61
12,CCCCCCCACGGACACACACACATACATACCACATAT [CACACA_site5303],11.3
13,AAAAAAAAAAAAAACACACACATATATATATATATA [CACACA_site1891],10.4
14,GACAATAAAAAGAAAAGTACATATATAAATTAACCA [XGTACX_site7858],9.65
15,ATAAAAAAAAGAAAAACACACACATATATATATATA [CACACA_site8243],10.4
16,GATGATACGATTATCACACATTTATACTTTCTACAT [CACACA_site5669],9.85
17,AAAAAAAACGGACACACACACATACAAAATATATAT [CACACA_site4910],10.8
18,AATAACCACGGACACACACACATATATATATATATA [CACACA_site5873],10.9
19,ATATTCATTAACCACACACACAAAAAAAATAAAATT [CACACA_site3801],10.2
20,ACAAATAAATAAATATGTACTTAATTATATAATTGA [XGTACX_site5626],9.5
